Reference: PubChem BioAssay (NCI)
This is part of a sample that, as a whole, favours compounds with a hit. Of some 83,000 tested, about 20% had one in any assay.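 Results are percent growth after 48 hours of single-concentration exposure. 100 means growth as in untreated cells, lower positive values show inhibition; negative values down to -100 show cell death.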 Activity calls are given as the source filed them. Rule for the calls: active = growth percent below 10; inactive = the rest.

How the values were obtained:
Assay in all cases: NCI-60 one-dose screen, 48 h (100 = growth as untreated, 0 = no growth, -100 = all killed)
Details in all cases: 10 µM unless noted
T-47D breast = test system: T-47D breast
BT-549 breast = test system: BT-549 breast
MDA-MB-435 melanoma = test system: MDA-MB-435 melanoma
SW-620 colon = test system: SW-620 colon
MCF7 breast = test system: MCF7 breast
HCT-116 colon = test system: HCT-116 colon
HCC-2998 colon = test system: HCC-2998 colon
KM12 colon = test system: KM12 colon

Measured: growth

COc1ccc(C2CC(c3ccc(Nc4nc(Nc5ccccc5)nc(Nc5ccccc5)n4)cc3)=NN2C(C)=O)cc1 (stereo unspecified)
inactive: T-47D breast 73.4% | BT-549 breast 166% | MDA-MB-435 melanoma 93.7% | SW-620 colon 104% | MCF7 breast 129% | HCT-116 colon 96.5% | HCC-2998 colon 110% | KM12 colon 112%

COc1ccc(/C=C/C(=O)c2cccc(OCCCCOc3cccc(C(=O)/C=C/c4ccc(OC)c(OC)c4)c3)c2)cc1OC
inactive: T-47D breast 43.3% | BT-549 breast 60.7% | MDA-MB-435 melanoma 75.5% | SW-620 colon 89.5% | MCF7 breast 44.3% | HCT-116 colon 58.6% | HCC-2998 colon 116% | KM12 colon 79.1%

O=C(/C=C(/C=C/c1ccc2[nH]ccc2c1)OB(F)F)/C=C/c1ccc2[nH]ccc2c1
inactive: MCF7 breast 12.5%
active: T-47D breast 6.23% | BT-549 breast -28.2% | MDA-MB-435 melanoma -4.54% | SW-620 colon 6.41% | HCT-116 colon -79% | HCC-2998 colon -88.3% | KM12 colon -5.34%

O=S(=O)(Nc1cc(Cl)ccc1Cl)c1ccc(-c2cnc(C3CC3)o2)cc1
active: MDA-MB-435 melanoma -12%
inactive: T-47D breast 28.7% | BT-549 breast 40.5% | SW-620 colon 21% | MCF7 breast 12.9% | HCT-116 colon 21.5% | HCC-2998 colon 67.4% | KM12 colon 24%

N#Cc1c(-c2ccc(Cl)cc2)nc(NN2C(=O)c3ccccc3C2=O)nc1N1CCOCC1
inactive: T-47D breast 94.7% | BT-549 breast 112% | MDA-MB-435 melanoma 106% | SW-620 colon 98.8% | MCF7 breast 101% | HCT-116 colon 99.5% | HCC-2998 colon 111% | KM12 colon 107%

Cc1ccc2c(c1)=C/C(=C\c1cc(-c3ccccc3)oc1O)C(=O)N=2
inactive: T-47D breast 97.7% | BT-549 breast 94.3% | MDA-MB-435 melanoma 110% | SW-620 colon 107% | MCF7 breast 89.2% | HCT-116 colon 93.1% | HCC-2998 colon 115% | KM12 colon 100%

O=CN1N=C(c2cccc(Nc3ccnc4cc(Cl)ccc34)c2)CC1c1ccccc1 (stereo unspecified)
inactive: T-47D breast 45.5% | BT-549 breast 35.7% | SW-620 colon 34.2% | MCF7 breast 19.3% | HCC-2998 colon 12.4% | KM12 colon 19.7%
active: MDA-MB-435 melanoma -34.4% | HCT-116 colon 7.26%

COc1cc2c(c(OC)c1OC)CCC(c1cccc(C(=O)Nc3ccc(C#N)cc3)c1)O2 (stereo unspecified)
active: T-47D breast 3.61%
inactive: BT-549 breast 27.2% | MDA-MB-435 melanoma 36.6% | SW-620 colon 86.7% | MCF7 breast 32.5% | HCT-116 colon 48.8% | HCC-2998 colon 73.1% | KM12 colon 60.6%

O=C(CN1C(=O)S/C(=C\c2ccccc2)C1=O)Nc1ncc(Cc2ccccc2Cl)s1
inactive: T-47D breast 88.1% | BT-549 breast 113% | MDA-MB-435 melanoma 93.6% | SW-620 colon 105% | MCF7 breast 92.7% | HCT-116 colon 94.5% | HCC-2998 colon 105% | KM12 colon 102%

CN(C)S(=O)(=O)c1cccc(C(=O)Nc2nc(-c3ccc(F)c(F)c3)cs2)c1
inactive: T-47D breast 19.7% | BT-549 breast 52.5% | MDA-MB-435 melanoma 83.3% | SW-620 colon 93.9% | MCF7 breast 48.4% | HCT-116 colon 57.6% | HCC-2998 colon 88.1% | KM12 colon 97.4%

COc1ccc(\C=N/N=C(N)/C(N)=N\N=C/c2ccc(OC)cc2)cc1
inactive: T-47D breast 90.3% | BT-549 breast 116% | MDA-MB-435 melanoma 107% | SW-620 colon 103% | MCF7 breast 104% | HCT-116 colon 113% | HCC-2998 colon 110% | KM12 colon 110%

COC12C=C/C(=C(/C(=O)OCc3ccncc3)C(=O)CCCCCCCCC3(OC)C=C/C(=C(/C(=O)OCc4ccncc4)C(=O)CCCCCCCC1)O3)O2
active: T-47D breast 8.61% | BT-549 breast -14.7% | MDA-MB-435 melanoma -53.8% | SW-620 colon 9.25% | MCF7 breast -42.2% | HCT-116 colon -62.2% | HCC-2998 colon -83.4% | KM12 colon -77.2%

O=C(Nc1nc2ccccc2s1)c1ccc(F)cc1
inactive: T-47D breast 55.3% | BT-549 breast 109% | MDA-MB-435 melanoma 101% | SW-620 colon 112% | MCF7 breast 68.1% | HCT-116 colon 92.8% | HCC-2998 colon 69.9% | KM12 colon 52.8%

CC1OC(n2c3ccccc3c3c4c(c5c6ccccc6[nH]c5c32)C(=O)N(CCN2CCCC2)C4=O)CC(O)C1O (stereo unspecified)
inactive: T-47D breast 51.9% | BT-549 breast 65.6% | MDA-MB-435 melanoma 41.8% | SW-620 colon 17.7% | HCT-116 colon 25.8% | HCC-2998 colon 22% | KM12 colon 26.3%
active: MCF7 breast 9.93%

CC(C)=CCCC(C)c1ccc(C)c2c1OCN(CCCCCO)C2 (stereo unspecified)
inactive: T-47D breast 88.1% | BT-549 breast 72.1% | MDA-MB-435 melanoma 97.1% | SW-620 colon 94.9% | MCF7 breast 88.7% | HCT-116 colon 68.6% | HCC-2998 colon 73.5% | KM12 colon 104%

O=C(Nc1nc2cc(C(=O)N3CCN(C(c4ccccc4)c4ccccc4)CC3)ccc2o1)c1ccc(NC2CCCCC2)c([N+](=O)[O-])c1
inactive: T-47D breast 44.3% | BT-549 breast 83.4% | MDA-MB-435 melanoma 64.9% | SW-620 colon 44.3% | MCF7 breast 50.2% | HCT-116 colon 40.9% | HCC-2998 colon 62.2% | KM12 colon 51.4%

COc1cc2nc3cc([N+](=O)[O-])ccc3c(NCCNCC(C)O)c2cc1OC (stereo unspecified)
active: T-47D breast -7.36% | BT-549 breast -40.5% | MDA-MB-435 melanoma -87.6% | SW-620 colon -4.13% | MCF7 breast -13.3% | HCT-116 colon -18.8% | HCC-2998 colon -47.8% | KM12 colon -11.9%

O=C(O)c1cn(C2CC2)c2cc(N3CCN(C(=O)N(c4ccccc4)c4nc(-c5ccccc5)cs4)CC3)c(F)cc2c1=O
inactive: T-47D breast 11.4% | SW-620 colon 20.7% | HCC-2998 colon 16.5%
active: BT-549 breast -13% | MDA-MB-435 melanoma 8.3% | MCF7 breast 6.99% | HCT-116 colon 5.04% | KM12 colon 5.03%

O=C1C(=O)N(Cc2ccc(-c3ccccc3)cc2)c2ccc(OC(F)(F)F)cc21
active: BT-549 breast 0.708% | HCT-116 colon 9.92%
inactive: T-47D breast 49.7% | MDA-MB-435 melanoma 38% | SW-620 colon 23.5% | MCF7 breast 11.6% | HCC-2998 colon 36.6% | KM12 colon 12.5%

COc1ccc(C(C)=O)cc1S(=O)(=O)Nc1c(N)nc(SC)[nH]c1=O
inactive: T-47D breast 116% | BT-549 breast 117% | MDA-MB-435 melanoma 97.7% | SW-620 colon 101% | MCF7 breast 92.9% | HCT-116 colon 100% | HCC-2998 colon 99% | KM12 colon 96.7%

O=c1[nH]c(-c2ccccc2)nc2sc3cc(O)ccc3c12
inactive: T-47D breast 93% | BT-549 breast 82.3% | MDA-MB-435 melanoma 85.9% | SW-620 colon 101% | MCF7 breast 73.8% | HCT-116 colon 92.5% | HCC-2998 colon 95.9% | KM12 colon 87.6%

CC(=O)O[C@@H]1C[C@]2(C(C)C)O[C@@]1(C)[C@@H]1CCC(C)=C1[C@@H]2OC(=O)/C=C/c1ccccc1
inactive: T-47D breast 76.8% | BT-549 breast 105% | MDA-MB-435 melanoma 91.9% | SW-620 colon 90.6% | MCF7 breast 83.9% | HCT-116 colon 88.5% | HCC-2998 colon 103% | KM12 colon 92.8%

Nc1nc(-c2ccc(Cl)cc2)nc2c1sc(=S)n2-c1ccccc1
inactive: T-47D breast 14.8% | BT-549 breast 54.9% | MDA-MB-435 melanoma 57.4% | SW-620 colon 55.3% | MCF7 breast 57.6% | HCT-116 colon 20.1% | HCC-2998 colon 72.3% | KM12 colon 36%

O=C(Cn1cc(CSc2nc3ccccc3o2)nn1)Nc1ccc(F)cc1F
inactive: T-47D breast 116% | BT-549 breast 113% | MDA-MB-435 melanoma 114% | SW-620 colon 112% | MCF7 breast 92.5% | HCT-116 colon 109% | HCC-2998 colon 111% | KM12 colon 116%

CSc1nc2ccccc2cc1/C=C1/C=C(c2ccccc2)NC1=O
active: MDA-MB-435 melanoma 3.27%
inactive: T-47D breast 79.9% | BT-549 breast 77.4% | SW-620 colon 55.4% | MCF7 breast 49.8% | HCT-116 colon 56.8% | HCC-2998 colon 93.2% | KM12 colon 59.6%

CS(=O)(=O)Nc1cc(-c2ccc3ncnc(Nc4ccc5c(cnn5Cc5ccc(F)cc5)c4)c3c2)cnc1Cl
inactive: MDA-MB-435 melanoma 45.3% | SW-620 colon 43.1% | MCF7 breast 14.4% | HCT-116 colon 57% | HCC-2998 colon 59.1% | KM12 colon 71.8%
active: T-47D breast 5.06% | BT-549 breast 9.27%

Clc1ccc(/C=N\N=C\c2ccc(Cl)c(Cl)c2)cc1Cl
inactive: T-47D breast 90.3% | BT-549 breast 74.2% | MDA-MB-435 melanoma 101% | SW-620 colon 53.8% | MCF7 breast 72.8% | HCT-116 colon 53.3% | HCC-2998 colon 96.1% | KM12 colon 101%
